Bioassay records: PubChem, National Center for Advancing Translational Sciences (NCATS)
TRHR agonist: agonists of human TRH receptor; TRHR cells, calcium flux fluo-8, FDSS agonist mode; activation, % at 2 µM; 0.18% of 360,000 active; note: 0% is about no effect
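TRHR-expressing cells loaded with fluo-8 calcium dye; 23 nL library compound pin-transferred, kinetic FDSS fluorescence (Ex 480/Em 530) recorded about 180 s for agonist-induced calcium release, before a 10 nM TRH EC20 addition for potentiator mode.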
D1 potentiator: potentiators of human D1 dopamine receptor; HEK293 TREx D1 cells, calcium flux, dopamine EC20 potentiation; potentiation, % at 10 µM; 0.036% of 360,000 active; in the data active = potentiation above about 30%; note: 0% is about no effect
Target sequence (P21728 whole entry, looked up): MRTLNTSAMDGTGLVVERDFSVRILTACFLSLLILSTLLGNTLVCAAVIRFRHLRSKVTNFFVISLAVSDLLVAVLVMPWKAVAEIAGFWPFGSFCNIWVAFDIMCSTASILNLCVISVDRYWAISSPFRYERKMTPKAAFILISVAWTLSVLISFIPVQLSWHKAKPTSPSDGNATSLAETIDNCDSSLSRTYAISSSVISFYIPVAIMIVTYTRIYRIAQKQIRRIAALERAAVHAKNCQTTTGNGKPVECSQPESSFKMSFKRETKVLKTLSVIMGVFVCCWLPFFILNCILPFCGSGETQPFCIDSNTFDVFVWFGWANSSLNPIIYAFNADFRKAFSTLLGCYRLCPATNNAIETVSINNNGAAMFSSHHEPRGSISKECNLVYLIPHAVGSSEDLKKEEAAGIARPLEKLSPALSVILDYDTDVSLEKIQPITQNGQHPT
D1 antag: human D1 dopamine receptor antagonism. P21728. HEK293 TREx D1 cells, calcium flux, dopamine EC80; active compounds read low. activity change, negative = inhibition, % at 10 µM. 3.2% of 360,000 active. AID 504652; in the data active = activity change below about -30%; note: % is set by controls: 0 for no effect and ±100 for the full control effect
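HEK293 T-REx cells expressing inducible, force-coupled D1 receptor; no-wash Ca dye, 30–90 min RT. Cmpd → 180 s read at 1 Hz → EC80 DA → 180 s read.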
TRHR PAM: allosteric enhancers of human TRH receptor; TRHR cells, fluo-8 calcium fluorescence, EC20 TRH enhancement; enhancement, % at 2 µM; P34981; 0.66% of 360,000 active; AID 493056; in the data active = enhancement above about 30%; note: 0% is about no effect
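Enhancer read-out: after compound pinning and an initial kinetic agonist-mode read, an EC20 of TRH (10 nM final) was injected and fluo-8 calcium signal (Ex 480/Em 530) followed at 1 s/cycle for 100 cycles in TRHR-expressing cells.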
D1 ag: human D1 receptor agonism; P21728; HEK293 T-REx D1 cells, calcium flux, agonist mode; activation, % at 2 µM; 1% of 360,000 active; AID 504660; note: 0% is about no effect
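Agonism was scored from calcium flux recorded over 180 s (1 read/s) after pintool compound addition, following a 10-cycle baseline. Cells were inducible force-coupled HEK293 TREx D1, plated overnight at 30 C and loaded with no-wash calcium dye.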
The depositor's hits bear a star. Only some compounds are listed: those with a hit (about 4.7% of all), similar ones and a draw of the others. Cut-off read from the data, not from the text of the source, unless noted: active = activation above about 30%; inactive = the rest.

What do the screens show for `Cc1cc(C)nc(NS(=O)(=O)c2ccc(NC(=O)Cc3ccccc3)cc2)n1`?
TRHR agonist: 0.3; D1 potentiator: -0.6; D1 antag: 0.4; TRHR PAM: 36.4*; D1 ag: -0.5

How did COc1ccc(C2C=C(c3ccc(Cl)c(Cl)c3)Nc3ncnn32)cc1 (stereo not drawn) do in these assays?
TRHR agonist: 8.4; D1 potentiator: -3.0; D1 antag: 5.3; TRHR PAM: 3.6; D1 ag: 48.3*

How did COc1ccc(S(=O)(=O)N(CCc2ccccc2)CC(=O)Nc2cc(C)cc(C)c2)cc1OC do in these assays?
TRHR agonist: -0.5; D1 potentiator: 1.0; D1 antag: -36.2*; TRHR PAM: 2.7; D1 ag: 6.7

What do the screens show for `CCCN1CCCc2ccccc21`?
TRHR agonist: 0.3; D1 potentiator: 6.6; D1 antag: -31.2*; TRHR PAM: -1.8; D1 ag: -0.1

What do the screens show for `Cc1cccc(C)c1OCC(=O)Nc1c(C)nn(C)c1C`?
TRHR agonist: 1.1; D1 potentiator: -2.2; D1 antag: 0.2; TRHR PAM: -7.8; D1 ag: 1.6

Results for CC1CC(C)CN(C(=O)Cn2c(SCC(=O)N3CCc4ccccc4C3)nc3ccccc32)C1 (stereo not drawn) ?
TRHR agonist: 0.1; D1 potentiator: 6.0; D1 antag: -65.0*; TRHR PAM: -14.4; D1 ag: 0.7

What do the screens show for `CSc1ccc(C2c3c(oc4cc(C)cc(C)c4c3=O)C(=O)N2Cc2ccco2)cc1` (stereo not drawn)?
TRHR agonist: 0.2; D1 potentiator: 4.3; D1 antag: -10.0; TRHR PAM: -4.3; D1 ag: -0.2

How did CCc1ccccc1OCc1nc2ccc(S(=O)(=O)N3CCOCC3)cc2[nH]1 do in these assays?
TRHR agonist: -0.6; D1 potentiator: 0.1; TRHR PAM: 32.6*; D1 ag: -0.3

What do the screens show for `CCOC(=O)/C=C1/N(C)c2ccccc2C1(C)C`?
TRHR agonist: -0.1; D1 potentiator: 1.4; D1 antag: -3.2; TRHR PAM: 0.1; D1 ag: 1.1

Results for CCCS(=O)(=O)Nc1cc(-c2cn3cccc(C)c3n2)ccc1C ?
TRHR agonist: -2.0; D1 potentiator: 4.2; D1 antag: 1.2; TRHR PAM: 3.2; D1 ag: 1.5

How did COc1cc(C2c3c(-c4ccccc4O)n[nH]c3C(=O)N2Cc2ccco2)ccc1OCC(C)C (stereo not drawn) do in these assays?
TRHR agonist: -0.7; D1 potentiator: 6.2; D1 antag: 45.8; TRHR PAM: 13.0; D1 ag: 4.2

How did CCCCOc1cccc(C(=O)N(Cc2ccc(N(C)C)cc2)C2CCS(=O)(=O)C2)c1 (stereo not drawn) do in these assays?
TRHR agonist: -0.1; D1 potentiator: 1.4; D1 antag: 16.9; TRHR PAM: -4.3; D1 ag: 1.2

How did O=C1CC(N2CCN(c3cccc(C(F)(F)F)c3)CC2)C(=O)N1c1ccccc1 (stereo not drawn) do in these assays?
TRHR agonist: 2.0; D1 potentiator: -3.6; D1 antag: -2.2; TRHR PAM: 4.1; D1 ag: 53.4*

Results for COC(=O)c1sc(C(C)(C)C)cc1CS(=O)(=O)c1ccc(Cl)cc1 ?
TRHR agonist: 0.1; D1 potentiator: -4.9; D1 antag: -40.2*; TRHR PAM: -2.7; D1 ag: 2.1

What do the screens show for `N#CC(C#N)=C(Nc1ccc(F)cc1)SCc1cccc(F)c1`?
TRHR agonist: 4.2; D1 potentiator: -11.8; D1 antag: -44.1*; TRHR PAM: -6.6; D1 ag: 33.7*

How did COc1ccccc1NC(=S)N(Cc1cccnc1)Cc1ccccc1Cl do in these assays?
TRHR agonist: -0.2; D1 potentiator: -2.9; D1 antag: -13.5; TRHR PAM: -0.7; D1 ag: 1.1

What do the screens show for `COc1ccc(OCCNC(=S)Nc2cccc3ccccc23)cc1`?
TRHR agonist: 0.3; D1 potentiator: -3.5; D1 antag: -39.3*; TRHR PAM: 0.3; D1 ag: 3.5

What do the screens show for `COc1ccc(OC)c(Nc2ncnc3c2cnn3-c2cccc(C)c2)c1`?
TRHR agonist: -0.2; D1 potentiator: -9.2; D1 antag: -39.6*; TRHR PAM: 1.2; D1 ag: -2.4
